Luc counter: Counterscreen for Luciferase (Kinase-Glo TM) Inhibition; Luciferin 4-monooxygenase (Photuris pensylvanica), Q27757; Kinase-Glo luciferase, ATP luminescence, 8 min; Potency, µM (top dose mostly 38.3 µM), inactives show top-dose activity change, negative = inhibition, actives largely listed as inhibitors; 200,000 tested, 0.28% active; active means well fitted inhibition curve with a large enough effect; further: potency means the concentration at half of the fitted maximal effect; nearly all actives have a fitted effect of over 60% in size
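Light output from Kinase-Glo luciferase with luciferin and 10 uM ATP in 50 mM imidazole pH 7.2, KCl, MgCl2, Tween 20, BSA; compound pin-delivered, 8-min ambient incubation, then luminescence read.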
KCNH2 3.1 inh: qHTS for Inhibitors of KCHN2 3.1: Mutant qHTS. 340,000 tested, 0.95% active. activity change, % (tested at about 1.8 µM). AID 720553, 2013. Potassium voltage-gated channel subfamily H member 2, brain isoform KCNH2 3.1 (human). U2OS KCNH2 3.1, thallium flux FluxOr; active compounds read low;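 active means maximum activity change below -70%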;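 further: thallium influx rate constant from kinetic fluorescence after stimulation buffer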
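Virally transduced U2OS (3.1 isoform, 4 h infection in dark at RT) → overnight 37 C → FluxOr + Red40 in HBSS/HEPES, 45 min → stimulation buffer, 2 min kinetic read → rate constant vs DMSO controls.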
KCNH2 WT inh: qHTS for Inhibitors of KCHN2 3.1: Wildtype qHTS | AID 720551, 2013 | U2OS, BacMam KCNH2, thallium flux FluxOr; active compounds read low | 340,000 tested, 0.37% active | activity change, % at 1.84 µM | Voltage-gated inwardly rectifying potassium channel KCNH2 (Homo sapiens), Q12809;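 active means maximum activity change below -70%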
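U2OS cells were transduced with wild-type KCNH2 virus (2.03 x 10^8 / mL) for 4 h at room temperature, then cultured overnight at 37 C. Thallium flux was read with FluxOr dye. Rate constants were normalized to DMSO controls.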
Active calls of the source: *; / = no result given; [ ] = another dose, or the depositor's remark. Sampled rows, rich in hits. Any-hit rate of the full collection: about 1.2%. On the % scale 0 is the no-effect control and ±100 the full control effect.

SMILES	Luc counter	KCNH2 3.1 inh	KCNH2 WT inh
O=C(c1cc(F)ccc1F)C1CCCN(CCCc2ccccc2)C1 (stereo unspecified)	0.0%	-101.2*	4.3
O=C(c1ccc(Cl)cc1)C1CCCN(Cc2cccc3ncccc23)C1 (stereo unspecified)	/	-5.1	33.5
Nc1ncnc2c1ncn2[C@@H]1O[C@H](COP(=O)(O)OP(=O)(O)OP(=O)(O)O)[C@H]2OC3(O[C@H]21)C([N+](=O)[O-])=CC(=[N+]([O-])[O-])C=C3[N+](=O)[O-] (stereo partly specified)	2.82µM*	/	/
CC[C@]1(OC(=O)CN)C(=O)OCc2c1cc1n(c2=O)Cc2cc3ccccc3nc2-1	-4.9%[7.66 µM]	/	/
COc1ccc(-n2c(/C=C/c3ccc(O)cc3)nc3ccccc3c2=O)cc1	/	-21.7	-92.5*
COc1ccc(CN2CCCC(C(=O)c3ccc(Cl)cc3)C2)c(O)c1 (stereo unspecified)	/	-71.8*	-31.2
Cc1cc[c]([Sb]2[O]C([C@H](O)[C@H](O)C(=O)O)[C@@H](CO)[O]2)cc1 (stereo partly specified)	-0.5%[7.66 µM]	/	/
Nc1ncnc2c1ncn2[C@@H]1O[C@H](COP(=O)(O)CP(=O)(O)OP(=O)(O)O)[C@H](O)[C@H]1O	-13.5%	/	/
NC(=O)c1ccc(OCCC(O)N2CC=C(c3ccc(F)cc3)CC2)cc1 (stereo unspecified)	/	-72.7*	71.9
CC12CCC3c4ccc(OC(=O)N(CCCl)CCCl)cc4CCC3C1CCC2O (stereo unspecified)	/	-89.4*	34.0
O=C(c1cc(F)ccc1F)C1CCCN(Cc2cccc(Cl)c2)C1 (stereo unspecified)	/	-0.4	/
COc1cccc(C(=O)C2CCCN(Cc3ccc(F)cc3)C2)c1 (stereo unspecified)	/	-33.3	18.5
CN(C)c1ccc(/C=C/C=C/c2sc3ccccc3[n+]2C)cc1	/	-6.3	-9.5
CN(C)c1ccc(/C=C/c2cc[n+](C)c3ccccc23)cc1	12.6µM*	1.6	-9.3
CCOC(=O)c1ccc(N2C(=O)CC(N3CC=C(c4ccc(F)cc4)CC3)C2=O)cc1 (stereo unspecified)	-3.2%	12.5	-3.1
O=C(c1ccc(Cl)cc1)C1CCCN(Cc2cccc3cccnc23)C1 (stereo unspecified)	5.2%	-99.1*	-70.7*
O=c1c2ccccc2nc(/C=C/c2ccc(O)cc2)n1-c1ccc(O)cc1	/	16.9	1.7
C(=NCCN1CCOCC1)=NC1CCCCC1	-0.1%[7.66 µM]	/	/
C[C@@]12CCC3C(CCC4=CC(=O)CC[C@]43C)C1CCC2O (stereo partly specified)	-3.9%	/	/
CC1=C(O)C(=O)C=C2C1=CC=C1[C@]2(C)CC[C@@]2(C)C3C[C@](C)(C(=O)O)CC[C@@]3(C)CC[C@@]12C (stereo partly specified)	-1.9%	/	/
Nc1nc(N)c(Cn2ccnc2)c(=O)[nH]1	0.2%[7.66 µM]	/	/
C[C@@H]1Cc2c(Cl)cc(C(=O)N[C@@H](Cc3ccccc3)C(=O)O)c(O)c2C(=O)O1	2.1%[39.9 µM]	/	/
